46 compounds from PMC4552634, “A New Set of Chemical Starting Points with Plasmodium falciparum Transmission-Blocking Potential for Antimalarial Drug Discovery” (PLoS ONE, 2015) can be followed below.

The campaign covered roughly 13,000 compounds. About 3,200 (25%) showed an effect of 50% or more. Some of the results follow.

The test system of this assay is P. falciparum stage V gametocytes. More on the design: BacTiter-Glo ATP luminescence viability of purified stage V gametocytes in 384-well plates, per cent inhibition versus DMSO. The note with it: 48 h, 5 µM; inhibitor.
On to `Cc1cc(N[C@@H](CC(C)C)C(=O)NCCc2ccccc2)nc(Nc2ccccc2)n1` [TCMDC-134742], for which the % Inhibition (as a rule, the change of the read-out against control, counted positive when it falls) is recorded as -5.247%. Consider `Cc1cc2cc(/C=C/C(=O)NC3CCC(CCN4CCc5ccc(C#N)cc5CC4)CC3)ccc2[nH]1` (stereo not shown) [TCMDC-139673], for which the “% Inhibition” value worked out at -19.51%. With `O=c1cc(NCC2(CNCc3cn(Cc4ccccc4)c4ccccc34)CCCCC2)[nH]c2ccccc12` [TCMDC-140540] the figure was -59.9%; with `CC(C)n1c(CC2CCN(CC3CCN(C(=O)/C=C/c4ccc(Cl)c(Cl)c4)CC3)CC2)nc2ccccc21` [TCMDC-140372], 82.38%. Regarding `CCCC(C)N(Cc1ccc(C(C)(C)C)cc1)C(=O)c1ccc(OC)cc1` (stereo not shown) [TCMDC-139782], the “% Inhibition” value came out at 14.81%. For `OC(CNCc1ccccc1Oc1ccccc1)c1cc(Br)cs1` (stereo not shown) [TCMDC-141369], the “% Inhibition” value is reported as 34.47%.

`O=C(NCCN1CCCC1)c1cccc(-c2ccc(-c3nc4ccc(F)cc4[nH]3)s2)c1` [TCMDC-132318]: the “% Inhibition” value was found to be 15.45%. As to `N#Cc1cccc(C(=O)Nc2ccc(-c3ccc(CN4CCCC4)cc3)cc2)c1` [TCMDC-132596], the “% Inhibition” value is given as 64.33%. For `COc1cccc(C(=O)NC(C=Cc2ccccc2)c2cc(Cl)c3cccnc3c2O)c1` (stereo not shown) [TCMDC-125550] the value was 112.7%; for `N=C1SC(=Cc2cn[nH]c2-c2ccc(F)cc2)C(=O)N1c1nccs1` [TCMDC-123515], 2.084%. Take `Nc1cccc(CNCc2ccc(-c3ccc(-c4nc5cc(C(F)(F)F)ccc5[nH]4)s3)cc2)c1.O=C(O)C(F)(F)F` [TCMDC-132939]: the “% Inhibition” value is on record as -86.12%. For `Cc1cc(-c2ccc(CNCc3ccc(F)cc3)cc2)ccc1S(=O)(=O)NCCN1CCCC1` [TCMDC-132291], the “% Inhibition” value is given as 38.43%.

In the case of `C#CCOc1ccc2ccccc2c1CNCCCCCCNCc1c(OCC#C)ccc2ccccc12` [TCMDC-137838], the “% Inhibition” value is listed as 115.4%. With `COc1ccc2c(C)cc(NCCCN(C)C)nc2c1` [TCMDC-124046], the “% Inhibition” value stood at 8.685%. For the compound `CC[C@H]1CN2CC[C@H]1C[C@H]2[C@H](O)c1cc(-c2ccc(C)cc2)nc2ccc(OC)cc12` [TCMDC-141192], the “% Inhibition” value is given as 31.69%. For `COc1ccc2nccc([C@@H](O)CN3CCC(NC(=O)c4ccc5cc[nH]c5c4)CC3)c2c1` [TCMDC-140743] the value was -6.563%. Take `C=CCOC(=O)N1CCC(CNCc2ccc(-c3ccc(-c4nc5ccccc5[nH]4)s3)cc2)C1.O=C(O)C(F)(F)F` (stereo not shown) [TCMDC-133037]: the “% Inhibition” value was determined as -14.35%. Consider `N#Cc1ccc2c(c1)CN(CCC1CCC(NC(=O)c3cc4cc(OC(F)(F)F)ccc4[nH]3)CC1)CC2` (stereo not shown) [TCMDC-139160], for which the “% Inhibition” value is reported as 23.56%. For `COC(=O)c1ccc(CC(C)NCC(O)c2ccc(Cl)c(Cl)c2)cc1` (stereo not drawn) [TCMDC-131431], the “% Inhibition” value is reported as 21.35%.

Turning to `COc1cc(CNC[C@@H](O)[C@H](Cc2ccccc2)NC(=O)c2cc(OC(C)C)cc(N3CCCS3(=O)=O)c2)cc(OC)c1` [TCMDC-134559], the “% Inhibition” value is 3.73%. In the case of `O=C(Nc1cccc(-c2ccc(-c3nc4ccccc4[nH]3)cc2)c1)c1csnn1` [TCMDC-136901], the “% Inhibition” value is -10.17%. With `FC(F)(F)c1ccc2c(NCCNc3ccnc4cc(C(F)(F)F)ccc34)ccnc2c1` [TCMDC-137881] the figure was -4.365%. For the compound `CCCc1cc(Cc2cnc(N)nc2N)cc(CCC)c1OCCCCCC(=O)OCC` [TCMDC-137289], the “% Inhibition” value is -20.26%. As to `CCOc1ccc(C(=O)Nc2cc(Br)c3c(c2)CNCC3)cc1C#N` [TCMDC-139731], the “% Inhibition” value is 94.42%. On to `O=C(Nc1ccc(Cl)cc1Cl)NC1CCN(CCCCCNC(=O)C2CC2c2ccc(Cl)c(Cl)c2)CC1` (stereo not drawn) [TCMDC-136257], for which the “% Inhibition” value is on record as 1.836%.

Take `CCC(ON1C(N)=NC(N)=NC1(C)C)c1ccc(Cl)cc1` (stereo not drawn) [TCMDC-131709]: the “% Inhibition” value is 18.34%. `Cc1cccc2[nH]c(-c3cccc(-c4ccc(NC(=O)NCc5ccccc5)cc4)c3)nc12` [TCMDC-133158]: the “% Inhibition” value is reported as -0.2096%.

Take `CCCCN(CCCC)CCNC(=O)c1cccc(NC(=O)N2CCc3cc(SC)c(C(F)(F)F)cc32)c1` [TCMDC-139012]: the “% Inhibition” value came to -13.47%. With `COC(=O)c1cccc(NC(=O)NC2CCN(c3ccnc(NCc4ccc(F)cc4)n3)CC2)c1` [TCMDC-133636] the figure was 29.63%; with `COc1ccc(Cl)cc1N1CCN(CCCNC(=O)c2ccc(-c3nc4cc(Cl)c(C)cc4[nH]3)s2)CC1` [TCMDC-140032], 3.429%.

Regarding `CCN(CC)CCN(Cc1ccc(-c2ccc(C(F)(F)F)cc2)cc1)C(=O)Cn1cc(CCCCc2cccc(F)c2F)c(=O)c2ccccc21` [TCMDC-141340], the “% Inhibition” value came out at 60.46%. Take `CC(C)(C)c1ccc2oc(=O)n(C3CCN(C(=O)c4ccc([N+](=O)[O-])o4)CC3)c2c1` [TCMDC-124798]: the “% Inhibition” value stood at 106.6%. On to `COc1c(F)ccc2ncc(Cl)c(CCN3CCC(NCc4ccc5c(n4)NC(=O)CS5)CC3)c12` [TCMDC-141955], for which the “% Inhibition” value is listed as 54.36%. On to `NC(=O)c1ccc(NCC(=O)Nc2cccc(-c3cccc(-c4nc5ccccc5[nH]4)c3)c2)cc1` [TCMDC-132162], for which the “% Inhibition” value is recorded as 2.725%. Consider `C=CCOC1OC(COC(c2ccccc2)(c2ccccc2)c2ccccc2)C(OC(C)=O)C(OC(C)=O)C1NC(C)=O` (stereo not shown) [TCMDC-131992], for which the “% Inhibition” value is reported as 13.79%. In the case of `CC(C)c1sc(-c2ccc(C(C)(C)C)cc2)nc1C(=O)NCCCN1CCCC1=O` [TCMDC-133691], the “% Inhibition” value stood at 25.46%. `CC(C)COc1ccc2ccccc2c1CNCCCCCCNCc1c(OCC(C)C)ccc2ccccc12` [TCMDC-137972]: the “% Inhibition” value stood at 129.3%. For `O=C(/C=C/c1ccc(Cl)c(Cl)c1)N1CCC(CN2CCC(c3c[nH]c4cnccc34)CC2)CC1` [TCMDC-140135], the “% Inhibition” value worked out at 46.53%. On to `Cc1cccc2nc(-c3ccc(-c4cccc(NC(=O)Nc5ccsc5)c4)s3)[nH]c12` [TCMDC-133208], for which the “% Inhibition” value was 8.037%. With `CCCCN(CCCC)CCCCCCNc1c2ccccc2nc2ccccc12` [TCMDC-137519] the figure was 114.2%; with `Cc1ccc(NC(=O)c2ccc(N3CCC(c4ccccc4C)CC3)nc2)cc1` [TCMDC-134594], 8.038%. In the case of `N#Cc1ccc(N(CCOc2ccc(Cl)cc2)Cc2ccccc2C(F)(F)F)cc1C(F)(F)F` [TCMDC-132794], the “% Inhibition” value is recorded as -24.46%. For the compound `COc1cc(C2CCN(CCCCNC(=O)c3ccc(NC(=O)c4cc(C(F)(F)F)cc(C(F)(F)F)c4)cc3)CC2)ccc1OC(C)C` [TCMDC-138285], the “% Inhibition” value is listed as 55.31%. On to `CCOC(=O)NC1=NC(C)(C)N(OCc2ccc(Cl)c(Cl)c2)C(NC(=O)OCC)=N1` [TCMDC-131729], for which the “% Inhibition” value is recorded as 1.326%. `Oc1ccc(CN2CCC(NCc3cccc(C(F)(F)F)c3)CC2)cc1` [TCMDC-141655]: the “% Inhibition” value stood at -19.37%.

Take `O=C(Cn1c2ccccc2c(=O)c2ccc(Cl)cc21)Nc1ccc(C(F)(F)F)cc1` [TCMDC-125568]: the “% Inhibition” value is recorded as 64.99%.
